Assay outcomes as filed in PubChem BioAssay.
Only some compounds are listed: those with a hit (about 11% of all), similar ones and a draw of the others.
BAZ2B block: blocks human BAZ2B; Q9UIF8; AlphaScreen BAZ2B-H3K14Ac peptide displacement; Potency, µM (doses to about 114 µM), actives largely listed as inhibitors; 360,000 tested, 4.4% active; AID 504333; note: nearly all actives have a fitted effect of over 60% in size
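Complex of BAZ2B and biotin-H3K14Ac (50 nM apiece) forms over 30 min at RT, then faces library compounds up to 110 uM for another 30 min; AlphaScreen beads added, 20 min dark incubation, luminescence read.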
HP1b chromo inh: blocks HP1-beta chromodomain binding to methylated histone tails. P83916. 390,000 tested, 0.56% active. AID 540317. AlphaScreen HP1-beta / biotin-H3K9me3 peptide binding. Potency, µM (highest dose often 114 µM), usual class: inhibitors; note: nearly all actives have a fitted effect of over 70% in size
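HP1-beta protein (50 nM final) preincubated 30 min at room temperature with biotinylated H3(1-18)K9me3 peptide (50 nM) in PBS pH 7.4, 0.01% Tween-20, then compound added for 30 min. AlphaScreen streptavidin donor/nickel chelate acceptor beads (10 ug/mL final), 30 min dark, luminescence read.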
G9a inh: blocks human histone lysine methyltransferase G9a | G9a H3K9 monomethylation, AlphaScreen, 2 h | 350,000 tested, 8.8% active | Potency, µM (titrated, usually from 102 µM), hits mostly inhibitors; note: nearly all actives have a fitted effect of over 75% in size
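Chemiluminescent proximity detection of H3K9 monomethylation, read after 10 min bead incubation in the dark. Reaction: 20 nM G9a, 500 nM biotin-H3K9 peptide, 20 uM SAM cofactor, 2 h, room temperature, following 15 min enzyme-compound preincubation.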
L3MBTL1 inh: inhibitors of human L3MBTL1. Potency, µM (titrated, usually from 57.1 µM), most hits filed as inhibitors. 230,000 tested, 0.66% active. Q9Y468. AlphaScreen L3MBTL1–H3K9me1 peptide binding; note: nearly all actives have a fitted effect of over 60% in size
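AlphaScreen assay: L3MBTL1 (50 nM final) was preincubated 30 min at room temperature with biotinylated H3(1-15)K9me1 peptide (75 nM final), then 30 min with library compounds; streptavidin donor and nickel chelate acceptor beads (10 ug/mL final) added, 30 min dark.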
JMJD2A Tudor: JMJD2A Tudor domain (human) inhibition; Potency, µM (titrated, usually from 114 µM), usual class: inhibitors; 390,000 tested, 4.4% active; AID 504339; AlphaScreen JMJD2A-Tudor / H3K4me3 peptide binding; note: nearly all actives have a fitted effect of over 50% in size
Target sequence (O75164 whole entry, looked up, the tested form may be a part): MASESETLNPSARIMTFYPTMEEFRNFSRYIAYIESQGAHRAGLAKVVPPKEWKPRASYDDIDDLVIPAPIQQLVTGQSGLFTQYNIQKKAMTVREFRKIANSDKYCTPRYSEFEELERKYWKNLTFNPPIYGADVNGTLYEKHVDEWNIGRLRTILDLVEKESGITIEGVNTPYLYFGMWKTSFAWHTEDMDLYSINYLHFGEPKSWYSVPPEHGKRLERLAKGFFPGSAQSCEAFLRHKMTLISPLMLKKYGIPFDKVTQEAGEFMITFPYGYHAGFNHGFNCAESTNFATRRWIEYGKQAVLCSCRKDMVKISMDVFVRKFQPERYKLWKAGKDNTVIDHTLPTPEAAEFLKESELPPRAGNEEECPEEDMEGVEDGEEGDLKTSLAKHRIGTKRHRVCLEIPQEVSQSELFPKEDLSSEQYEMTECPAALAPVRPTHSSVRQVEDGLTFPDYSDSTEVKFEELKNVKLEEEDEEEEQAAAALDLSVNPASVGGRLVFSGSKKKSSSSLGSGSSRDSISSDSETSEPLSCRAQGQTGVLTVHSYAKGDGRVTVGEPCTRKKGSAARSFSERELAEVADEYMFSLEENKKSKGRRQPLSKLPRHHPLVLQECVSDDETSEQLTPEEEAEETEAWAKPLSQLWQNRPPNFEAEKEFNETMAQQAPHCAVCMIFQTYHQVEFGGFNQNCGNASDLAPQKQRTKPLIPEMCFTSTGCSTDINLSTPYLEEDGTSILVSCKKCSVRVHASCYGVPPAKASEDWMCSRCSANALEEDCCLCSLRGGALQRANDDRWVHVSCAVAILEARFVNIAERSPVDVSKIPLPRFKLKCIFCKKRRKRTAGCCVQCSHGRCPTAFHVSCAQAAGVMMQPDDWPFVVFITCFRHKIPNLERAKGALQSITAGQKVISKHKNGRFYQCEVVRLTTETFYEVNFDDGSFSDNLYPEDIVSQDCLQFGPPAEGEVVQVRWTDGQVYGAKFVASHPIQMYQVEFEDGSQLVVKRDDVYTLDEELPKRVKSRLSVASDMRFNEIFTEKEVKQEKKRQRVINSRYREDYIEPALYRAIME
Hits are given with their value; [ ] = another dose, or the depositor's remark. Calls come from the whole dose curve; as a rule, active = well fitted inhibition curve with a large enough effect; inconclusive = small, poorly fitted or top-dose-only effect; inactive = no such curve, though single readings can be large or run the other way.

Screening Cc1cc(C)c(NC(=O)Cn2ccn(-c3cccc(Cl)c3)c(=O)c2=O)c(C)c1 returned BAZ2B block inactive, HP1b chromo inh inactive, G9a inh inactive and JMJD2A Tudor inactive.
For Nc1ccccc1-c1n[nH]c(=S)s1 the results were BAZ2B block inconclusive, HP1b chromo inh inconclusive, G9a inh 0.631µM, L3MBTL1 inh inactive and JMJD2A Tudor 28.2µM.
For Oc1ccc(/C=N/Nc2cccc3cccnc23)c(O)c1 the results were BAZ2B block inactive, HP1b chromo inh inactive, G9a inh 5.62µM, L3MBTL1 inh inconclusive and JMJD2A Tudor inconclusive.
For CCc1ccc(NC(=O)c2cc3c(COC(C)=O)cnc(C)c3oc2=O)cc1 the results were BAZ2B block inactive, HP1b chromo inh inactive, G9a inh inactive and JMJD2A Tudor inactive.
`CCc1ccc(NC(=O)c2ccc3c(c2)C(=O)N(Cc2ccco2)C3=O)cc1` gave BAZ2B block inconclusive, HP1b chromo inh inactive, G9a inh 50.1µM, L3MBTL1 inh inconclusive and JMJD2A Tudor inconclusive.
CCOC(=O)c1cnc(-c2ccccc2O)nc1Cl was read as BAZ2B block inconclusive, HP1b chromo inh inactive, G9a inh 45µM and JMJD2A Tudor 18µM.
Screening O=C1CCCN1CN1CCCCC1 returned BAZ2B block 79µM, HP1b chromo inh inconclusive, G9a inh inactive, L3MBTL1 inh inactive and JMJD2A Tudor inconclusive.
COc1ccc(CCN(C)CC(=O)Nc2cc(C)nc3ccccc23)cc1OC was read as BAZ2B block 22µM, HP1b chromo inh 22µM, G9a inh 4.5µM and JMJD2A Tudor 0.79µM.
Screening C#CCOCCOCCOCCNc1nc(N2CCN(C(=O)C(CCC(=O)O)n3cc(C(N)CC(C)C)nn3)CC2)nc(N2CCN(C(=O)C(Cc3cc4ccccc4[nH]3)n3cc(C(N)Cc4ccc(O)cc4)nn3)CC2)n1 (stereo not given) returned BAZ2B block 45µM, HP1b chromo inh inactive, G9a inh inactive[12.7 µM], L3MBTL1 inh inactive and JMJD2A Tudor 56µM.
`Cc1ccc(C)c(NC(=O)CSc2sc3c(O)cc(=O)[nH]c3c2C#N)c1` gave BAZ2B block 50µM, HP1b chromo inh inactive, G9a inh inactive and JMJD2A Tudor inactive.
For CN(C)c1ccc(C2SCCN2C(=O)c2ccc([N+](=O)[O-])cc2)cc1 (stereo not given) the results were BAZ2B block 45µM, HP1b chromo inh inconclusive, G9a inh inconclusive, L3MBTL1 inh inactive and JMJD2A Tudor inconclusive.
`Cc1cccc(N=C2NC(=O)/C(=C/c3cccnc3)S2)c1C` gave BAZ2B block inactive, HP1b chromo inh inactive, G9a inh inconclusive, L3MBTL1 inh inactive and JMJD2A Tudor inactive.
O=C(NCc1ccccc1)C(=O)NCC(c1ccco1)S(=O)(=O)c1ccccc1 (stereo not given) was read as BAZ2B block inactive, HP1b chromo inh inactive, G9a inh inactive and JMJD2A Tudor inactive.
`O=C(Nc1ccc(-c2ccccc2)cc1)c1ccccc1` gave BAZ2B block inactive, HP1b chromo inh inactive, G9a inh inactive[0.501 µM], L3MBTL1 inh inactive[2.29 µM] and JMJD2A Tudor inactive.
For CCCCCCCCCCCCCCC[C@@H](O)[C@H](CO)NC(C)=O the results were G9a inh inactive.
Screening COc1ccc(-c2csc(N(CCCN3CCOCC3)C(=O)CCl)n2)cc1 returned BAZ2B block inconclusive, HP1b chromo inh inactive, G9a inh 35µM, L3MBTL1 inh inactive and JMJD2A Tudor inconclusive.
For O=C(O)CCc1ccc(-c2ccc(Br)cc2)n1Cc1ccco1 the results were BAZ2B block 50µM, HP1b chromo inh inactive, G9a inh inconclusive, L3MBTL1 inh inactive and JMJD2A Tudor 79µM.
CSc1ccc(CN2CCCCCC2)cc1 was read as BAZ2B block inactive, HP1b chromo inh inconclusive, G9a inh 11µM, L3MBTL1 inh inactive and JMJD2A Tudor 5µM.
For COC(=O)CCNC(=O)c1ccc2nc(Cc3ccc(OC)c(OC)c3)oc2c1 the results were BAZ2B block inactive, HP1b chromo inh inactive, G9a inh inactive, L3MBTL1 inh inactive and JMJD2A Tudor inactive.
CC(C)(C)c1ccc(S(=O)(=O)N2CCC(Oc3ccc(-n4cnnn4)cc3)CC2)cc1 was read as BAZ2B block inactive, HP1b chromo inh inactive, G9a inh inactive and JMJD2A Tudor inactive.
Screening CCc1nn2c(=O)cc(COc3ccc(/C=C(\C#N)C(=O)Nc4ccc(C)cc4)cc3)nc2s1 returned BAZ2B block inactive, HP1b chromo inh inactive, G9a inh inactive and JMJD2A Tudor inactive.
CCOC(=O)c1c(NS(=O)(=O)c2cccc(OC)c2)sc2c1CCC2 was read as BAZ2B block inactive, HP1b chromo inh inactive, G9a inh inconclusive, L3MBTL1 inh inconclusive and JMJD2A Tudor inconclusive.
Screening COc1cc2c(cc1OC)C(COc1ccc([N+](=O)[O-])cc1)NCC2 (stereo not given) returned BAZ2B block inactive, HP1b chromo inh inactive, G9a inh inactive and JMJD2A Tudor inactive.
Screening Cc1ccccc1C(=O)NNC(=O)C(C)N1C(=O)c2ccccc2C1=O (stereo not given) returned BAZ2B block inactive, HP1b chromo inh inactive, G9a inh 11.2µM, L3MBTL1 inh inactive and JMJD2A Tudor inactive.
`Cc1ccc(CN2CCSc3ccc(C(=O)NCc4cccnc4)cc32)cc1` gave BAZ2B block inconclusive, HP1b chromo inh inactive, G9a inh inconclusive, L3MBTL1 inh inactive and JMJD2A Tudor 40µM.
Screening COc1ccc(C2C(C(=O)Nc3ccccc3)=C(C)Nc3c(C(=O)Nc4ccccc4)cnn32)cc1 (stereo not given) returned BAZ2B block inactive, HP1b chromo inh inactive, G9a inh inactive and JMJD2A Tudor inactive.
CC(=O)c1ccc(NC(=O)c2cc(S(=O)(=O)N3CCOCC3)ccc2C)cc1 was read as BAZ2B block inactive, HP1b chromo inh inactive, G9a inh inactive and JMJD2A Tudor inactive.
Screening Cc1c(F)c(N2CCNC(C)C2)cc2c1c(=O)c(C(=O)O)cn2C1CC1 (stereo not given) returned G9a inh inactive[12.7 µM].
For Cc1cnc(NC(=O)CSc2ncc(-c3ccccc3)n2Cc2ccco2)s1 the results were BAZ2B block 22µM, HP1b chromo inh inactive, G9a inh inconclusive and JMJD2A Tudor inconclusive.
Screening COc1cc(CN2CCC(C(=O)N3CCN(c4ccccc4F)CC3)CC2)cc(OC)c1OC returned BAZ2B block 50µM, HP1b chromo inh inconclusive, G9a inh 25µM and JMJD2A Tudor 2.5µM.
Screening CCCOc1ccccc1/C=C(\C#N)C(=O)Nc1cccnc1 returned BAZ2B block inactive, HP1b chromo inh inactive, L3MBTL1 inh inactive and JMJD2A Tudor inactive.
COc1ccc(-n2c(C)n[nH]c2=O)cc1 was read as BAZ2B block inactive, HP1b chromo inh inactive, G9a inh inactive, L3MBTL1 inh inactive and JMJD2A Tudor inconclusive.
For Cn1c(=O)c2c(nc(CN3CCN(c4ccccc4F)CC3)n2Cc2ccc(F)cc2)n(C)c1=O the results were HP1b chromo inh inactive, G9a inh inactive and JMJD2A Tudor inactive.
`CCOC(=O)c1c(C)[nH]c(C)c1S(=O)(=O)NCC(=O)NCc1ccc(C)cc1` gave BAZ2B block inactive, HP1b chromo inh inactive, G9a inh inactive and JMJD2A Tudor inactive.
